In all, about 33,000 sequences were measured (“E-score (-0.5 to 0.5)”: median about -0.054, highest 2% from about 0.35 on). This is one part of a sample in which the highest values are shown more often than they occur.
The sequences below were run against T1, Stb5 (UniProt P38699) (assay: PBM E-score (8-mer binding enrichment) (E-score (-0.5 to 0.5)); higher = stronger / more preferred TF binding). Conditions: protein concentration: 200 nM; construct: GST-full length.
T1 sequence: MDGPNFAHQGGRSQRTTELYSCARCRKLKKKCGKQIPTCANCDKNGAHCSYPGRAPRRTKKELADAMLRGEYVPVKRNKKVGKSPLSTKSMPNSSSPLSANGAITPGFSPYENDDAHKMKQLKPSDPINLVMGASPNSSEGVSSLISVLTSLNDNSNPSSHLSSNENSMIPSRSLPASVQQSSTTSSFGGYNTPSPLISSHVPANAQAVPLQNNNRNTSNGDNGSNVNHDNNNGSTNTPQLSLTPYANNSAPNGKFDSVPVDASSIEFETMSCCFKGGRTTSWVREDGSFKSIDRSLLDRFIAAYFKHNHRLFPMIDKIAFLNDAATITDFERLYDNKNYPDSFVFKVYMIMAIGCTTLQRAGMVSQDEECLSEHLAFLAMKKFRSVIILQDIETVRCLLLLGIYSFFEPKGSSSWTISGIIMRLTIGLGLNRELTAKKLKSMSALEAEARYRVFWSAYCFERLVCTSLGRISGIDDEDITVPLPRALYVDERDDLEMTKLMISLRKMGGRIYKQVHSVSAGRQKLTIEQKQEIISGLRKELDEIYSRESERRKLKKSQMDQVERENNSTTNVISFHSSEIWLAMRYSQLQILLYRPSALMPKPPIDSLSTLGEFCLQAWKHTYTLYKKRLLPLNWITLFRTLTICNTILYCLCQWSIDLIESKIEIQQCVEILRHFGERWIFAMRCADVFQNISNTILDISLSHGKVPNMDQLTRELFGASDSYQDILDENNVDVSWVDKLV
Method: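 Universal 'all 10-mer' protein binding microarrays (Agilent AMADID 015681) probed with GST-tagged S. cerevisiae TFs (full-length or DBD) made by in vitro transcription/translation (PURExpress), about 100-200 nM. Bound TF was detected with fluorescent anti-GST. Each ungapped 8-mer (which stands for itself and its reverse complement) is scored by the PBM enrichment score (E-score), a modified Wilcoxon-Mann-Whitney statistic from -0.5 to +0.5, computed with the Universal PBM Analysis Suite. Scale: above 0.35 generally sequence-specific binding.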

| Sequence | PBM E-score |
| --- | --- |
| CCCGGGGC | 0.258 |
| GAACCGAC | 0.225 |
| TAGTGGCA | -0.0544 |
| ACCCATCG | 0.1 |
| ATTGTCCC | 0.0499 |
| AGCCGGCA | 0.256 |
| TTATAGAA | -0.0532 |
| TGACCTAA | -0.117 |
| CGTGCCGC | 0.249 |
| ATATATCA | 0.0402 |
| ACCACCGC | 0.391 |
| AGACCTTC | -0.109 |
| AACGTCCA | -0.0958 |
| CTTCAGTC | -0.0437 |
| CGCTCCGA | 0.231 |
| CAGGCCGA | 0.153 |
| CGGACCTA | 0.466 |
| GCTGACCA | -0.169 |
| CGACGGAG | 0.339 |
| AAAATCAC | -0.092 |
| CGGCGGAA | 0.348 |
| AACCCCGG | 0.453 |
| GGGTTCTA | 0.162 |
| ACCCCCCT | -0.245 |
| CCACACGC | -0.0412 |

| Sequence | PBM E-score |
| --- | --- |
| GCGGCACA | 0.173 |
| AACCTCCG | 0.408 |
| AAACCGAG | -0.0377 |
| CACCGAGG | 0.23 |
| CCAATTTA | 0.119 |
| CGGCATCC | 0.224 |
| CACCGACG | 0.453 |
| AATACCAG | -0.007 |
| CTACGAGA | -0.102 |
| AATCGGAC | 0.362 |
| CGGAGCTC | 0.249 |
| GCTTCGAA | -0.0877 |
| GTAAGCCA | -0.243 |
| CCGGGGTA | 0.268 |
| GACAACTA | -0.06 |
| GTTCATCA | -0.136 |
| CTAACTCC | 0.288 |
| GCGGTGAA | 0.345 |
| GGCCTTAA | 0.377 |
| GGTGATAC | 0.369 |
| CACAGCTA | -0.125 |
| TGACGCAA | -0.174 |
| AAAACGTC | -0.179 |
| TAAATCTA | -0.0639 |
| ACCGGCGC | 0.336 |

| Sequence | PBM E-score |
| --- | --- |
| GGTGTAAC | 0.381 |
| ACTCCATG | -0.0336 |
| ACCTTACA | -0.0752 |
| ACGGCAAG | -0.121 |
| AATTCCGA | 0.265 |
| CAGCGCAA | -0.0211 |
| AACCGCTG | 0.0244 |
| CTTCCCGC | 0.129 |
| CCATTCTC | -0.126 |
| TAAGCGGA | 0.209 |
| CGGACATC | 0.256 |
| AGGGGCGA | -0.0945 |
| CAGCAGTC | -0.115 |
| CTGCAGCC | -0.218 |
| CATAAGCG | 0.0871 |
| AGTCGGGG | 0.363 |
| ATGCCGGC | 0.301 |
| AAACCCCT | 0.153 |
| CCCCGACG | 0.449 |
| CAACACCC | -0.206 |
| GACCGCTC | 0.267 |
| AGCGCCAC | 0.162 |
| AGAGTCCT | -0.216 |
| CGGTATCA | 0.364 |
| TCAAGTAA | -0.0626 |

| Sequence | PBM E-score |
| --- | --- |
| GGCGGCAC | 0.343 |
| CTTTTTGA | -0.162 |
| GGTCCGGA | 0.391 |
| AGCTAACG | 0.00522 |
| GCCTCACA | -0.212 |
| AACACCGG | 0.474 |
| CCGCCGTC | 0.29 |
| CTGGACTC | -0.169 |
| CGGTAGTA | 0.385 |
| ATCCCGAC | 0.39 |
| ATGTGGTA | -0.222 |
| TGAGTTAA | -0.155 |
| CGGACCAG | 0.0937 |
| AGTACCGC | 0.435 |
| CCCTTGGC | -0.224 |
| ATCCCCGG | 0.379 |
| CCCGACCG | 0.355 |
| CCCTGCAG | -0.0201 |
| GAGGCCGC | 0.322 |
| CTACCGCC | 0.305 |
| ACCCTAGG | -0.165 |
| CTGGGGCC | -0.0638 |
| ATTACCTC | 0.0374 |
| CGTTGTAA | -0.00989 |
| GTGCGGTA | 0.367 |

| Sequence | PBM E-score |
| --- | --- |
| ACAGCGTA | -0.0758 |
| ATATTCCG | 0.171 |
| CAACACTG | -0.305 |
| ACGAGGCA | -0.206 |
| AAGGTCCA | -0.171 |
| CCCGGACA | 0.315 |
| GGCCTCCC | -0.0321 |
| CGCCCCCG | 0.209 |
| ACCGCCCT | 0.268 |
| CCTTGACA | -0.071 |
| AGCGGCCA | 0.177 |
| CCCTGGCG | 0.114 |
| CCGTCCGC | 0.292 |
| CACTACTA | -0.117 |
| CGGCGGCA | 0.411 |
| AGCCGCCG | 0.215 |
| TCTTTCAA | -0.0737 |
| CACCGATC | 0.359 |
| GAACCATC | -0.135 |
| CACTCCGA | 0.242 |
| AACGGCGT | 0.348 |
| ATCGGCAC | 0.339 |
| TGCCCCAA | -0.123 |
| GACCCCGA | 0.377 |
| ATTATCCC | 0.0778 |

| Sequence | PBM E-score |
| --- | --- |
| CAAGCGGC | 0.379 |
| CGGCCCGC | 0.188 |
| ATCTCCCG | 0.124 |
| ACCCGTGC | -0.0288 |
| CTTGTGGC | -0.163 |
| CTTCTGTA | -0.09 |
| TCCTCCGA | 0.157 |
| CGCCAGTC | 0.131 |
| AGCTGGTC | -0.26 |
| ACCCCCGC | 0.398 |
| TACATATA | 0.0481 |
| CCGCCAGC | 0.356 |
| CGTCGGAC | 0.38 |
| CTATATCC | 0.187 |
| GACTAGTC | -0.117 |
| CCGATCGA | 0.285 |
| AGCGGCGC | 0.363 |
| AGTATTAC | 0.0335 |
| GAGCGGCA | 0.357 |
| ACGGTACG | 0.214 |
| GTCCGAAA | 0.259 |
| GCGACGGA | 0.283 |
| AGTCCACC | 0.0594 |
| AATATGCT | 0.00961 |
| ATGCGTTG | -0.0346 |

| Sequence | PBM E-score |
| --- | --- |
| GATATCCA | -0.16 |
| AGGGGCTA | -0.0747 |
| ACACACCG | 0.372 |
| CAACCGTC | -0.0245 |
| AATGGTTC | 0.00524 |
| ACCGGTAT | 0.336 |
| AGACCGAA | 0.236 |
| CGAAGGAA | -0.188 |
| CAACATTA | -0.0568 |
| GGGCTATA | 0.0715 |
| GTCCGAGA | 0.184 |
| GGGTTTAA | 0.398 |
| CTAGCACC | 0.336 |
| GTTCCCGA | 0.235 |
| TGAACTAA | -0.153 |
| ACCCCCGG | 0.336 |
| CAGCCCGG | 0.246 |
| AACGGGGT | 0.373 |
| ACGCCGCA | 0.354 |
| CAGTCCGC | 0.252 |
| CGCCTGTC | -0.0556 |
| TACCACGA | -0.267 |

From the supplement of paper PMC3334620
